In PubChem BioAssay (Tox21):
Results filed as inconclusive are left out. A call without a number means that no potency is given here. Some structures have more than one record in an assay (separate samples or runs), and their calls can disagree. The source made the active and inactive calls. Calls follow the shape of the dose curve; as a rule, active = well fitted curve in the direction sought with a large enough effect in the repeat runs; inconclusive = weak or mixed curves; inactive = no such curve, though single readings can be large; an effect the other way counts as inactive or inconclusive.

Experiments:
[1] = biological target: Cytochrome P450 1A2 (Homo sapiens) (UniProt P05177); assay: Cytochrome P450 Family 1 Subfamily A Member 2 (CYP1A2) small molecule antagonists: luciferase reporter qHTS assay (AID 1671199); as to activity change, negative = inhibition: series mostly up to about 120 µM
Cytochrome P450 1A2 (Homo sapiens), sequence (P05177 whole entry, looked up): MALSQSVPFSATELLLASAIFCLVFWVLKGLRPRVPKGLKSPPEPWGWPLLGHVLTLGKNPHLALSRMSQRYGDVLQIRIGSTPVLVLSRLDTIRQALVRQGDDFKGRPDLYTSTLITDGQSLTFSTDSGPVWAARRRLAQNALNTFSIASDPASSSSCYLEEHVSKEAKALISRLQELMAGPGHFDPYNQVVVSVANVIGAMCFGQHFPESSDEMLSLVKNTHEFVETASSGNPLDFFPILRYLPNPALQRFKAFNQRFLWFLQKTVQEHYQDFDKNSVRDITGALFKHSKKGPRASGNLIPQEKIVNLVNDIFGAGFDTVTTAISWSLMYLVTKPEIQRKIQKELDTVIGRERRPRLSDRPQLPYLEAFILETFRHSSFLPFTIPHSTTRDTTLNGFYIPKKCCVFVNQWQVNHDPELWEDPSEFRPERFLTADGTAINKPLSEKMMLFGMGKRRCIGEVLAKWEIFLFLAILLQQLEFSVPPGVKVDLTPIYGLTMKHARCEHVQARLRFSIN
Summary of the method: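 Compounds were incubated with CYP1A2 and a luminogenic proluciferin substrate for 10 min at room temperature before the reaction was started with NADPH regeneration solution. After 1 h, detection reagent was added and light output, proportional to CYP activity, was recorded.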

[2] = biological target: Voltage-gated inwardly rectifying potassium channel KCNH2 (Homo sapiens) (UniProt Q12809); assay: Human Ether-a-go-go-Related Gene (hERG) channel small molecule antagonists: fluorescence cell-based qHTS assay (AID 1671200);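 as to activity change, negative = inhibition: hERG-expressing U2OS cells given a thallium stimulus after FluxOR II dye loading; series mostly up to about 77 µM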
Voltage-gated inwardly rectifying potassium channel KCNH2 (Homo sapiens), sequence (Q12809 whole entry, looked up): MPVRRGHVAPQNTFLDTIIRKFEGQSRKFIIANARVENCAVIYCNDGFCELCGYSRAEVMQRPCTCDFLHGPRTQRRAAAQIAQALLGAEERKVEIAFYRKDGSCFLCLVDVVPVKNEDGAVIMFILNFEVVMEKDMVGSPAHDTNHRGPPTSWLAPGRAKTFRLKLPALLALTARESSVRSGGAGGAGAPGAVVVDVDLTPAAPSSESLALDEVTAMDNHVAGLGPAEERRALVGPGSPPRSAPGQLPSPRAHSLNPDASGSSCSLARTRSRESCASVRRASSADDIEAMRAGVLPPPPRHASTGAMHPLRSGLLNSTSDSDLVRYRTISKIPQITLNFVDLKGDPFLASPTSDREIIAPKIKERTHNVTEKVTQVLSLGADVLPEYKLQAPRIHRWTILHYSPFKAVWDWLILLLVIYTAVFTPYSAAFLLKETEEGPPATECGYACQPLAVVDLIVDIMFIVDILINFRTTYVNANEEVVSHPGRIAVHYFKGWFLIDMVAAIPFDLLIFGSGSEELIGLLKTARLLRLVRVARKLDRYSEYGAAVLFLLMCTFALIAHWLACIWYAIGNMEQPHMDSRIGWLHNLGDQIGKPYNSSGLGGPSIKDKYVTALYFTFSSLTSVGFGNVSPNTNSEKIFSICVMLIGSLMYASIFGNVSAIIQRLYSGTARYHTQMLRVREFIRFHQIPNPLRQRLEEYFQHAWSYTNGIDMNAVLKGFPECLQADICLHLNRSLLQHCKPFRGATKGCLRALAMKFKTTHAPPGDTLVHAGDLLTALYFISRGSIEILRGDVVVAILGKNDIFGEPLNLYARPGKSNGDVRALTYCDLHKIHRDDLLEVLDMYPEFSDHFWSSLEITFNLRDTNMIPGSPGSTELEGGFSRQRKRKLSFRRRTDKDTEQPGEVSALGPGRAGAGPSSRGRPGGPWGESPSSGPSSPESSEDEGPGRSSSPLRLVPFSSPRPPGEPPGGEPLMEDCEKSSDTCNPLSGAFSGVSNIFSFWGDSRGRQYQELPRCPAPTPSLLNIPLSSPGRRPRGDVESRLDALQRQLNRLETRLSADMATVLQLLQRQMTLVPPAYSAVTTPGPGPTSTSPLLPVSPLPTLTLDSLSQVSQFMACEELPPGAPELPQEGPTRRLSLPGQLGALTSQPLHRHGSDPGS
Summary of the method: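 Fluorescence at 540 nm emission (480 nm excitation) was recorded kinetically for 2 min at 1-second intervals once the thallium-containing stimulus reached cells previously loaded with FluxOR II dye.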
Also: nearly all actives have a fitted effect of over 50% in size.
Potency is read from the fitted curve at half-maximal effect.

| SMILES | Potency [1] | Potency [2] | activity change, negative = inhibition [2] |
| --- | --- | --- | --- |
| CCCCCCCC/C=C\CCCCCCCC(=O)NCc1ccc(O)c(OC)c1 | 15.5 µM (active) | inactive |  |
| CCOC(=O)COc1ccc(C)cc1 | 39.9 µM (active) | inactive |  |
| N#CSCSc1nc2ccccc2s1 | 5.64 µM (active) | inactive |  |
| Cc1c(C)n(Cc2ccccc2)c2ccc(C(=O)OCCN(C)C)cc12 | 10.2 µM (active) | 10.7 µM (active) |  |
| Cc1oc(-c2ccccc2)nc1CCOc1ccc(C[C@H](Nc2ccccc2C(=O)c2ccccc2)C(=O)O)cc1 | inactive | inactive |  |
| CN1CCN(C2Cc3ccccc3Sc3ccc(Cl)cc32)CC1 (centres undefined) | inactive | 0.848 µM (active) |  |
| ClC/C=C\CCl | 11.7 µM (active) | inactive |  |
| CC1CCCNC1 (centres undefined) | inactive | inactive |  |
| CCOC(=O)CN | inactive | inactive |  |
| CCN(CC)CCNc1ccc(CO)c2sc3ccccc3c(=O)c12 | 0.512 µM (active) | 10.7 µM (active) |  |
| CCOC(/C=C(\C)CCC=C(C)C)OCC | inactive | inactive |  |
| CCOCN(C(=O)CS(=O)(=O)O)c1c(C)cccc1CC | inactive | inactive |  |
| O=C1OC(=O)c2cccc3cccc1c23 | 35.9 µM (active) | inactive |  |
| CC1=C(/C=C/C(C)=C/C=C/C(C)=C/C(=O)Nc2ccc(O)cc2)C(C)(C)CCC1 | 72.8 µM (active) and inactive | inactive |  |
| C=CC(C)C#N (centres undefined) | inactive | inactive |  |
| CCCCCCCOC(=O)c1ccccc1C(=O)OCCCCCCC | 15.9 µM (active) | inactive |  |
| C=CC(=C)CC/C=C(\C)CCC=C(C)C | 15.1 µM (active) |  | -2.72% [at 15.8 µM] (inactive) |
